From PubChem BioAssay AID624094 (National Center for Advancing Translational Sciences (NCATS), 2012)
Inconclusive results are not listed. Calls of active or inactive are those of the source. Calls come from the whole dose curve; as a rule, active = well fitted inhibition curve with a large enough effect; inconclusive = small, poorly fitted or top-dose-only effect; inactive = flat fitted curve, though single readings scatter.

Molecular target: Dual specificity protein kinase CLK4 (Homo sapiens) (UniProt Q9HAZ1)
Assay: Confirmation Assay for Inhibitors of Clk4 (Kinase-Glo Assay): KU probe
Method in brief: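 Read-out was Kinase-Glo luciferase luminescence of ATP left after 4.5 h room-temperature reaction. Final conditions: Clk4 25 nM, ATP 1 uM, RS peptide 100 uM, 25 mM Tris pH 7.5, 10 mM MgCl2, 0.5 mM EGTA, 2.5 mM DTT, 0.01% Triton X-100.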

Chain of Dual specificity protein kinase CLK4 (Homo sapiens) (Q9HAZ1 whole entry, looked up): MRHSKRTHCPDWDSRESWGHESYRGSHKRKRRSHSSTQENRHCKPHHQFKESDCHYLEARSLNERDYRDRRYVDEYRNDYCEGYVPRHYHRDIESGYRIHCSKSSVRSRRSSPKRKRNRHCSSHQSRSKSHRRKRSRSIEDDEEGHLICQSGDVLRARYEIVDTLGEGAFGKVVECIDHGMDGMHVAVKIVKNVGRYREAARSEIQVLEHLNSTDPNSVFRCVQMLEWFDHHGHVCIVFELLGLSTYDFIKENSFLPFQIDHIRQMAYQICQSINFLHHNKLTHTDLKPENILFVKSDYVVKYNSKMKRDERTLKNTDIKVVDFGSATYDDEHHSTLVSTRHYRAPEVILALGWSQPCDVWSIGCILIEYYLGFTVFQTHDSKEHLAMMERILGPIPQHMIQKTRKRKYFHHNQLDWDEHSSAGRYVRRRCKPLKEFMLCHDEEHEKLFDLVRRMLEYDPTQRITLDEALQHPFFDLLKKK

| Structure (SMILES) | Potency |
| --- | --- |
| COc1ccc(-c2nccc(NCc3ccc(Cl)c(Cl)c3)n2)cc1 | 11.6 µM (active) |
| COc1cccc(-c2nccc(NCc3ccc(Cl)cc3)n2)c1 | 13 µM (active) |
| Cc1csc(CNc2ncnc3ccc(-c4ccc(C(=O)O)o4)cc23)n1 | 0.292 µM (active) |
| CN(CC1CCCCO1)c1ncnc2ccc(-c3ccc4c(c3)OCO4)cc12 (configuration not stated) | 0.0463 µM (active) |
| c1nc(NCC2CC2)c2cc(-c3ccc4c(c3)OCO4)ccc2n1 | 0.0328 µM (active) |
| O=C(Nc1ccnc(-c2ccc3c(c2)OCO3)n1)c1cnc(Cl)c(Cl)c1 | inactive |
| c1cc(-c2ccoc2)nc(-c2ccoc2)n1 | 5.82 µM (active) |
| Clc1ccc(CNc2nccc(-c3ccc4cn[nH]c4c3)n2)cc1Cl | 5.82 µM (active) |
| Cc1ccc(CNc2ccnc(-c3cccc(C#N)c3)n2)cc1 | 23.2 µM (active) |
| c1cncc(CNc2ccnc(-c3ccc4ccccc4c3)n2)c1 | 14.6 µM (active) |
| Fc1cc(CNc2ccnc(-c3ccc4c(c3)OCO4)n2)cc(F)c1F | 23.2 µM (active) |
| Brc1cc(Br)cc(CNc2nccc(-c3ccc4c(c3)OCO4)n2)c1 | 0.0368 µM (active) |
